The list is not random: actives were taken first. Their share in the collection is about 1.9%.
MsrA inh: inhibitors of bovine MsrA. purified bovine MsrA, absorbance read-out. inhibition, % at 15.5 µM. hit rate 0.75% among 360,000. AID 651718; in the data active = inhibition above about 4.5%;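 note: 0% = vehicle wells with enzyme and 100% = reference inhibitor wells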
HTR5A ag ctr: activates human HTR5A in OPRM1-OPRD1 agonist counter-screen; HTR5A agonist assay, luminescence, cell-based; activation, % at 9.3 µM; hit rate 0.61% among 340,000; in the data active = activation mostly above about 9.5%, no sharp cut-off; inactive = mostly below about 7.6%;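 note: 0% = cells with vehicle only and 100% = reference agonist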
Target sequence (P47898 whole entry, looked up): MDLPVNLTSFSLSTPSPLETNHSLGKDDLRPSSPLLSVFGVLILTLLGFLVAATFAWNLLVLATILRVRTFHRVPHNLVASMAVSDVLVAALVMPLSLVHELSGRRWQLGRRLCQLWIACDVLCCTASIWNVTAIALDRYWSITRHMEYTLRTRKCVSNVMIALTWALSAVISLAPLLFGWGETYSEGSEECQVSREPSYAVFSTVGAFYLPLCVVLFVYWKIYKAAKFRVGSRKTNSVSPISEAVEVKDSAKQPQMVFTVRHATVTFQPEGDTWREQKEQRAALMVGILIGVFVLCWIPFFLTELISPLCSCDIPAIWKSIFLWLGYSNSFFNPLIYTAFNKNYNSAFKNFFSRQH
OPRM1-OPRD1 ag: OPRM1-OPRD1 heterodimerization agonism. P35372+P41143. hit rate 0.3% among 340,000. cells, luminescence. AID 504326. activation, % at 9.3 µM; in the data active = activation above about 18%;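 note: 0% = vehicle-treated cells and 100% = reference agonist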
HTR5A inv ctr: counter-screen for OPRM1-OPRD1 inverse agonists: human HTR5A inverse agonism | P47898 | HTR5A cell line, luminescence | inhibition, % at 9.3 µM | hit rate 0.083% among 340,000 | AID 504634; in the data active = inhibition mostly above about 23%, no sharp cut-off; inactive = mostly below about 18%;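 note: 0% = cells with DMSO and 100% = no-cell wells with DMSO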
MOR-DOR inv ag: mu-delta opioid heterodimer inverse agonism; AID 504357; P35372+P41143; inhibition, % at 9.3 µM; hit rate 0.21% among 340,000; cell-based MOR-DOR heterodimer luminescence; in the data active = inhibition above about 22%, passing the limit was not always enough;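 note: 0% = cells with DMSO and 100% = wells without cells with DMSO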
MsrA act: activators of bovine methionine sulfoxide reductase A; purified bovine MsrA, absorbance read-out; activation, % at 10.6 µM; hit rate 0.3% among 360,000; AID 602163; in the data active = activation above about 7.5%;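 note: 0% = vehicle and 100% = reference activator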
MsrA act confirm: confirmation of bovine methionine sulfoxide reductase A activators; shares compounds with MsrA act; activation, % at 10.6 µM; purified bovine MsrA, absorbance read-out; AID 602270; hit rate 12% among 1,000; in the data active = activation above about 4%;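 note: enzyme coupled to thioredoxin and thioredoxin reductase with NADPH; 0% = vehicle wells and 100% = reference activator wells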
* marks the source's active call; other numbers are inactive results; / = no result shown.

SMILES	MsrA inh	HTR5A ag ctr	OPRM1-OPRD1 ag	HTR5A inv ctr	MOR-DOR inv ag	MsrA act	MsrA act confirm
COc1cc(C[C@@H]2C(=O)OC[C@H]2Cc2ccc(OC)c(OC)c2)ccc1O	0	6	0	-20	1	11*	-1
O=C(CSc1nc2ccccc2c(=O)n1-c1ccccc1F)Nc1ccc2c(c1)CCC2	-1	-4	-1	11	4	-4	/
O=Cc1coc([B-](F)(F)F)c1	0	/	/	/	/	/	/
CCCCc1nnc(NC(=O)CCS(=O)(=O)c2ccc(C)cc2)s1	-2	1	1	-1	-6	7.8*	2
CCc1nnc(N/N=C\c2ccc(OC(C)=O)c(OC)c2)n1N	1	2	7	-8	-32	12*	-2
CC(C)(C)NC(=O)C(c1ccccc1F)n1c(=O)c(-c2cc3ccccc3[nH]2)nc2ccccc21 (stereo not given)	2	/	/	/	/	/	/
O=C(NCc1ccc(F)cc1)c1cc2ccccc2o1	-1	-2	0	-3	2	9.6*	0
CCc1cccc(CC)c1NC(=O)/C(C#N)=C/c1ccccc1C(F)(F)F	0	2	6	-1	-29	11*	-1
COC(=O)C1=C(C)N(Cc2ccccc2C(F)(F)F)C(=NCc2cc(OC)c(OC)c(OC)c2)NC1c1ccc(Cl)cc1 (stereo not given)	-1	/	/	/	/	/	/
C(=N\n1cnnc1)/c1ccc(N2CCOCC2)cc1	4	1	-1	1	5	-11	/
COC(=O)C1=C(C)N(C)C(=NCc2cccc(C(F)(F)F)c2)NC1c1ccc(Cl)cc1 (stereo not given)	-1	/	/	/	/	/	/
Fc1ccc2nc(-c3ccc(CN4CCC5(CC4)CNc4ccccc45)cc3)c(-c3ccccc3)nc2c1	3	/	/	/	/	/	/
Cc1ccc(S(=O)(=O)NC2=C(N3CCN(c4ccccc4F)CC3)C(=O)c3ccccc3C2=O)cc1	2	1	2	-4	-8	-3	/
Cc1ccc(S(=O)(=O)NC2=C(N3CCN(Cc4ccccc4)CC3)C(=O)c3ccccc3C2=O)cc1	-1	3	-2	-3	11	7.8*	-1
CC1CC(C)CN(CCCNC(=O)CCNC(=O)Cn2ccc3ccccc3c2=O)C1 (stereo not given)	0	2	-1	-4	7	7.7*	0
O=C(N[C@@H](Cc1cccnc1)C(=O)N1CCC[C@H]1C(=O)NCc1ccccc1)c1ccc(Cl)cc1Cl	0	/	/	/	/	/	/
COC(=O)c1cccc2c([N+](=O)[O-])c(NC(C)=O)cc(C(=O)OC)c12	0	/	/	/	/	/	/
CCOc1cc(/C=N/Nc2nnc(C)n2N)ccc1OC(C)=O	0	-1	2	4	-8	27*	1
COc1ccc(CN(Cc2cccnc2)S(=O)(=O)c2ccc(-n3cnnn3)c(OC)c2)cc1	-1	-3	-2	-21	14	8.1*	-1
CN(CC(=O)Nc1ccccc1Cl)C(=O)COC(=O)c1ccc([N+](=O)[O-])s1	1	1	3	-4	-13	12*	2
COc1ccc(/C=N/Nc2nncn2N)cc1Br	0	2	7	-7	-34	25*	2
N#Cc1ccc(C(=O)NCC2CCN(C(=O)C(=O)c3cccs3)CC2)cc1	1	/	/	/	/	/	/
CC(C)(C)C1=CC(CC(N)=O)(C(C)(C)C)OC1=O (stereo not given)	0	/	/	/	/	/	/
COc1cc(CC2COC(=O)C2Cc2ccc(O)c(OC)c2)ccc1O (stereo not given)	-2	/	/	/	/	/	/
CN1/C(=C\C(=O)Nc2ccc(Cl)cc2)C(C)(C)c2ccccc21	3	3	4	-8	-24	-3	/
SMILES	MsrA inh	HTR5A ag ctr	OPRM1-OPRD1 ag	HTR5A inv ctr	MOR-DOR inv ag	MsrA act	MsrA act confirm
COc1ccc(/C=C/C(=O)N2CCN(c3ccccc3)CC2)cc1S(=O)(=O)N1CCOCC1	2	1	0	-3	2	8.8*	2
CCCCC(=O)NNC(=S)NC(=O)c1ccc([N+](=O)[O-])cc1	1	3	-1	0	5	7.8*	4.5*
CN1C[C@@H]2[C@@H]3C(=O)N(Cc4ccccc4)C(=O)[C@@H]3[C@](Cc3ccccc3)(C1=O)N2C(=O)c1ccccc1	1	0	-1	0	9	-7	/
CCc1nnc(N/N=C/c2ccc(O)c(OC)c2)n1N	0	-1	8	-6	-39	5	/
c1ccc(Cc2cnc(N3CCN(Cc4csc5ccccc45)CC3)nc2)cc1	1	/	/	/	/	/	/
C=CCC12C[C@@]3(O[C@H](c4ccc(C(F)(F)F)cc4)N=C3C[C@H](c3ccc(OC)cc3)[C@H]1C)N(Cc1ccc3c(c1)OCO3)C2=O	0	/	/	/	/	/	/
O=C(Nc1c2c(nn1-c1ccc([N+](=O)[O-])cc1)CS(=O)(=O)C2)c1ccccc1F	1	-4	-4	6	20	7.9*	-1
CCOC(=O)/C(=C\c1ccccc1)C(=O)c1cc(C(C)=O)c(Nc2ccccc2)s1	-1	3	1	-4	-4	-2	/
CC1=C(C(=O)N2CCCCCC2)CC(CC(=O)NCCCN(C)C)C(=O)N1CCCN1CCCC1=O (stereo not given)	0	/	/	/	/	-2	/
CN1C[C@@H]2[C@@H]3C(=O)N(Cc4ccccc4)C(=O)[C@@H]3[C@](Cc3ccccc3)(C1=O)N2C(=O)c1ccc(C(C)(C)C)cc1	-1	8	1	-23	-7	8.8*	-1
O=C(/C=C/c1cccs1)Nc1nc(-c2ccccc2)cs1	1	-2	4	-6	-20	-6	/
Nc1ccc(S(=O)(=O)c2ccc(N)nc2)cc1	0	/	/	/	/	7.7*	1
CCOC(=O)CC(NC(=O)c1cccc2c1C(=O)N(Cc1cccnc1)C2)c1ccc(OCC)c(OC)c1 (stereo not given)	-1	2	-3	-6	17	8.6*	3
COc1ccc(CN(Cc2ccc(OC)cc2)S(=O)(=O)c2ccc(-n3cnnn3)c(C)c2)cc1	0	-3	2	-6	-13	1	/
COCC(=O)Nc1ccc2c(c1)[C@H]1C[C@@H](CC(=O)NCC3CC3)O[C@H](CO)[C@H]1O2	0	/	/	/	/	/	/
Cc1cc(Nc2cccc(C(F)(F)F)c2)cc(=O)n1-c1cccc(C(F)(F)F)c1	1	/	/	/	/	/	/
